ClpP mod – qHTS Assay for Activators of ClpP | ATP-dependent Clp protease proteolytic subunit (Bacillus subtilis (strain 168)), P80244 | purified B. subtilis ClpP, FRET peptide cleavage, 20 min | Potency, µM (top dose mostly 57.5 µM) | actives 1.9% (n = 340,000) | AID 651965, 2013; active = well fitted falling curve with a large enough effect; inconclusive = small, poorly fitted or top-dose-only effect; inactive = no such curve, though single readings can be large or run the other way; note: the source files actives as falling curves though it sought activators and does not explain the sign; nearly all actives have a fitted effect of over 65% in size
Target sequence (P80244 whole entry, looked up): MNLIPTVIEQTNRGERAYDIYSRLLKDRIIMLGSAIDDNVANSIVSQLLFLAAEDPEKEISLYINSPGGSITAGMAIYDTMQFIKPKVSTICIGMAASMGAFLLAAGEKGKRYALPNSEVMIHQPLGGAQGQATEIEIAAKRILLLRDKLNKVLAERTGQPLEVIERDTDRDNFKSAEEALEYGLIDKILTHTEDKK
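Purified B. subtilis ClpP, 10 microg/mL final in Tris/HCl pH8 with KCl, BSA, glycerol and Tween-20, cleaved an Abz/nitrotyrosine-quenched decapeptide. Fluorescence (ex 320, em 430) was read at 0 and 20 min at room temperature. Delta was normalized to 5.8 microM ADEP and DMSO/no-enzyme controls.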
B2AR arrestin – qHTS assay of beta-arrestin-biased ligands of beta2-adrenergic receptor; actives 0.02% (n = 330,000); Potency, µM (titrated, usually from 46.1 µM), usual class: activators; beta-arrestin recruitment to beta2AR, cell-based reporter; AID 492947, 2010; note: nearly all actives have a fitted effect of over 65% in size
Target sequence (P07550 whole entry, looked up): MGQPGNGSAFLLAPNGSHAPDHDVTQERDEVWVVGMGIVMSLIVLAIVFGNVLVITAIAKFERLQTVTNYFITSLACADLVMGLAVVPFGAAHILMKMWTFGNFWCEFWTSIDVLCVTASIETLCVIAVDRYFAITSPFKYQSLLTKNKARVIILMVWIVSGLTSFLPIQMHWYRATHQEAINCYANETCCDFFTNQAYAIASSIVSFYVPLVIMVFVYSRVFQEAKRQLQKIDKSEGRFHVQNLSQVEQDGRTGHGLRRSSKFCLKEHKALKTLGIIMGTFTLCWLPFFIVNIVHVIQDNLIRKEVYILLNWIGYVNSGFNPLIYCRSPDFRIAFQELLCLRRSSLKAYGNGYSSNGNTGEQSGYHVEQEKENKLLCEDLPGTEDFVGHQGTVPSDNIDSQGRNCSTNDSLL
Giardia killer – Small Molecules that selectively kill Giardia lamblia: qHTS; actives 0.15% (n = 340,000); Giardia lamblia trophozoite viability; activity change, % at 7.66 µM, hits read low; in the data active = activity change below about -80%; inconclusive = between about -30% and that limit;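 note: parasites exposed to compound for two days anaerobically before the ATP read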
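Giardia lamblia trophozoites (100 cells/well) were incubated with compounds for 48 h at 37 deg C under anaerobic conditions. Viability was read as ATP content by one-step luminescence after 15-30 min at room temperature.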
p53 reactivation – qHTS assay for re-activators of p53 using a Luc reporter; H1299 p53-A138V BP100-luciferase reporter, luminescence, 24 h; Potency, µM (highest dose often 92.2 µM), actives largely listed as activators; actives 0.063% (n = 320,000); note: nearly all actives have a fitted effect of over 45% in size
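p53-null H1299 cells stably carrying temperature-sensitive p53-A138V and a BP100-luciferase reporter were pinned with compounds (4-point, 1:5 series) and held 24 hrs at 37 deg C. Luminescence was read 10 min after detection reagent.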
uPA generation – qHTS for Inhibitors of Cell Surface uPA Generation | AID 540303, 2011 | Potency, µM (highest dose often 38.3 µM), actives largely listed as inhibitors | cell surface uPA generation assay, qHTS | actives 0.31% (n = 330,000); active = well fitted inhibition curve with a large enough effect; inconclusive = small, poorly fitted or top-dose-only effect; inactive = no such curve, though single readings can be large or run the other way; tested in mouse RAW 264.7 cells; note: nearly all actives have a fitted effect of over 55% in size
Mito fusion yeast – qHTS Assay for Small Molecule Inhibitors of Mitochondrial Division or Activators of Mitochondrial Fusion | S. cerevisiae fusion-defective mutant growth rescue, CellTiterGlo 48 h | actives 0.23% (n = 320,000) | Potency, µM (top dose mostly 46.1 µM), hits mostly activators | AID 485298, 2010; note: nearly all actives have a fitted effect of over 45% in size
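S. cerevisiae fusion-defective temperature-sensitive mutants (e.g. fzo1-1, mgm1-5) grown 48 h at 37C in YPEG (ethanol/glycerol non-fermentable) medium with 23 nl compound per well; growth rescue read as CellTiterGlo luminescence.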
Large screens that a line does not name were inactive. Sampled rows, rich in hits. Any-hit rate of the full collection: about 2.1%. Unless noted, calls come from the whole dose curve; as a rule, active = well fitted curve in the direction sought with a large enough effect; inconclusive = small, poorly fitted or top-dose-only effect, or another doubt; inactive = no such curve, though single readings can be large; an effect the other way counts as inactive or inconclusive.

O=C(Nc1ccc(Cl)cc1)Nc1nnc(SCc2ccccc2)s1	p53 reactivation 28µM
CCOC(=O)C1=C(CN2CCN(c3ccc(Cl)cc3)CC2)NC(=O)NC1c1ccc(F)cc1 (centres undefined)	none (no result: B2AR arrestin, Giardia killer, p53 reactivation, uPA generation, Mito fusion yeast)
CCN1CCC(NC(=O)Nc2ccccc2C(=O)OC)CC1	ClpP mod inconclusive
Cn1c(=O)c(Oc2ccc(Cl)cc2)c(O)c2ccccc21	ClpP mod inconclusive, Mito fusion yeast 10µM
COc1ccc(NC(=O)c2c(NC(=O)Cc3ccccc3)sc3c2CCCC3)cc1	ClpP mod 28µM (no result: B2AR arrestin, p53 reactivation, uPA generation, Mito fusion yeast)
COc1ccc2[nH]c(=O)c(CN(c3ccccc3)S(=O)(=O)c3ccccc3)cc2c1	p53 reactivation inconclusive
COc1ccc(NC(=O)O/N=C/c2c(C)nn(C(C)(C)C)c2C)cc1	Giardia killer inconclusive, uPA generation 2µM
COc1ccccc1N1CCN(C(=O)c2ccc(Nc3nc4ccccc4n4nnnc34)cc2)CC1	none (no result: B2AR arrestin, Giardia killer, p53 reactivation, uPA generation, Mito fusion yeast)
COc1ccc(/C=C/C(=O)NCc2ccccn2)cc1	ClpP mod 25µM
Cc1ccc(N2CCN(C(=O)CCS(=O)(=O)c3cc4c(cc3Cl)NC(=O)CO4)CC2)c(C)c1	none (no result: B2AR arrestin, Giardia killer, p53 reactivation, uPA generation, Mito fusion yeast)
COc1ccc(C(=O)Nc2cc3c(cc2N2CCCCC2)n(C)c(=O)n3C)cc1OC	Mito fusion yeast 12.6µM
O=C(CSc1ccc(Cl)cc1)Nc1ccc(-c2nc3ccccc3[nH]2)cc1	ClpP mod 25µM
COc1ccc(CCNC(=O)CCc2cn(Cc3ccc(F)cc3)c3ccccc23)cc1OC	none (no result: B2AR arrestin, Giardia killer, p53 reactivation, uPA generation, Mito fusion yeast)
CCCc1cc(SCC(=O)Nc2c(C)n(C)n(-c3ccccc3)c2=O)n2c(nc3ccccc32)c1C#N	B2AR arrestin 3.55µM
O=C(O)Cc1ccc2sc(-c3ccccc3)nc2c1	ClpP mod inconclusive, p53 reactivation inconclusive, uPA generation inconclusive
CCOC(=O)C1CCC(CN(Cc2ccc(Cl)cc2)S(=O)(=O)c2cc(Cl)cc(Cl)c2)CC1 (centres undefined)	none (no result: B2AR arrestin, Giardia killer, p53 reactivation, uPA generation, Mito fusion yeast)
COc1cccc(CNC(=O)Cn2c(=O)cc(C(F)(F)F)c3c(C)nn(C)c32)c1OC	none (no result: B2AR arrestin, Giardia killer, p53 reactivation, uPA generation, Mito fusion yeast)
CC1(C)OC2CC3C4CCC5=CC(=O)CCC5(C)C4(F)C(O)CC3(C)C2(C(=O)CO)O1 (centres undefined)	none (no result: ClpP mod, B2AR arrestin, p53 reactivation, Mito fusion yeast)
COCc1cc(C)nc(NCCO)c1C#N	ClpP mod 32µM (no result: B2AR arrestin, p53 reactivation)
CCC(=O)NCCc1cc2cc(C)c(C)cc2[nH]c1=O	ClpP mod 16µM
Brc1ccc2nc3c(n2c1)CCCC3	none
O=[N+]([O-])c1cnc(Sc2ccncn2)c([N+](=O)[O-])c1	none (no result: B2AR arrestin, Giardia killer, p53 reactivation, uPA generation, Mito fusion yeast)
CCn1cc(C(=O)N(C)c2ccc(C(C)C)cc2)c2cc(OC)c(OC)cc2c1=O	none (no result: B2AR arrestin, Giardia killer, p53 reactivation, uPA generation, Mito fusion yeast)
CCCN(Cc1ccccc1)C(=S)Nc1ccc(OC(F)F)cc1	ClpP mod 10µM
Cc1ccnc(NS(=O)(=O)c2ccc(Oc3ccccc3)cc2)c1	ClpP mod 28.2µM
CN(C)c1ccc(/C=C2\C=Cc3ccccc32)cc1F	none (no result: B2AR arrestin, Giardia killer, p53 reactivation, uPA generation, Mito fusion yeast)
COC(=O)C1=C(C)N(Cc2ccccc2)C(=NCc2ccco2)N[C@H]1c1ccc(Br)cc1	none (no result: ClpP mod, B2AR arrestin, Giardia killer, p53 reactivation, uPA generation)
CCOc1ccc(S(=O)(=O)NCCc2cn3ccccc3n2)cc1	ClpP mod 22µM
CCOc1cc(/C=N/NC(=O)CNc2cccc(C)c2)ccc1OC(=O)c1ccccc1	ClpP mod 10µM
Cc1ccccc1Cn1c(=O)n(CCCCC(=O)NCc2ccccc2Cl)c(=O)c2ccccc21	none (no result: B2AR arrestin, Giardia killer, p53 reactivation, uPA generation, Mito fusion yeast)
Cc1c(Cl)cccc1Nc1nc(N)nc(CSc2nc3ccccc3s2)n1	Mito fusion yeast 8.9µM
O=C(Nc1ccc(C(=O)N2CCN(c3cccc(Cl)c3)CC2)cc1)c1nsc2ccccc12	none (no result: B2AR arrestin, Giardia killer, p53 reactivation, uPA generation, Mito fusion yeast)
COC(=O)c1ccccc1NC(=O)NC1CCN(Cc2ccccc2)CC1	ClpP mod 28.2µM (no result: uPA generation)
CC(NC(=O)NC1CCCCC1)C(c1cccs1)N1CCN(c2ccccc2)CC1 (centres undefined)	uPA generation 10µM
O=C(Nc1cc(-c2nc3ncccc3o2)ccc1Cl)c1ccc([N+](=O)[O-])o1	Giardia killer -83 (no result: ClpP mod)
Cc1nn2c3ccccc3n(CCN3CCCCC3)c2nc1=O	ClpP mod inconclusive
Cc1ccc2[nH]c3c(NCCN4CCOCC4)ncnc3c2c1	none
CC(C)(C)CC(C)(C)NC(=O)Nc1cccc([N+](=O)[O-])c1	uPA generation 10µM
CCOc1cc2c(C#N)c(N3CCOCC3)nc(N)c2c(N)n1	ClpP mod 32µM
CCCCN(C)c1c(C)nc2ccc(C(=O)Nc3ccc(OC)c(OC)c3)cn12	none (no result: B2AR arrestin, Giardia killer, p53 reactivation, uPA generation, Mito fusion yeast)
CCCc1cc(=O)oc2cc(C)c3c(-c4ccccc4)coc3c12	ClpP mod 20µM (no result: B2AR arrestin, Giardia killer, p53 reactivation, uPA generation, Mito fusion yeast)
COc1ccc(OC)c(CNC(=O)C2CCN(c3nc4ccccc4nc3C(F)(F)F)CC2)c1	none (no result: B2AR arrestin, Giardia killer, p53 reactivation, uPA generation, Mito fusion yeast)
Cc1cccc(NC(=O)c2ccc(C(=O)c3ccccc3)o2)c1	ClpP mod 22µM
Cc1ccc(S(=O)(=O)N2CCCCC2)cc1NC(=O)c1cc2ccccc2o1	none
CCn1nc(-c2ccc(C)cc2)nc2c(=O)n(C)c(=O)nc1-2	Giardia killer -102 (no result: B2AR arrestin, p53 reactivation, uPA generation, Mito fusion yeast)
CCN(CC)CCOC(=O)c1ccc(N/C=C(/C#N)c2nc(-c3ccc(OC)cc3)cs2)cc1	none
COc1cc(C(=O)NCCCNc2nc3cc(C)cc(C)c3cc2C#N)cc(OC)c1OC	ClpP mod 25.1µM
CCc1ccc(CNC(=O)c2ccc(CSc3nc4ccncc4n3Cc3ccc(OC)cc3)cc2)cc1	none (no result: B2AR arrestin, Giardia killer, p53 reactivation, uPA generation, Mito fusion yeast)
O=C(Nc1ccccc1C(=O)Nc1ccccn1)c1ccc([N+](=O)[O-])cc1	ClpP mod 32µM
Cc1ccc(OC(C)C(=O)Nc2ccc(S(=O)(=O)Nc3cc(C)on3)cc2)cc1 (centres undefined)	none (no result: uPA generation)
CCOc1ccc(CCN2C(=O)C(=O)N([C@@H](Cc3ccccc3)CN3CCC[C@H]3CN3C(=O)C(=O)NC[C@@H]3Cc3ccccc3)C[C@@H]2CC(C)C)cc1	none (no result: B2AR arrestin, Giardia killer, p53 reactivation, uPA generation, Mito fusion yeast)
COc1ccc(COC[C@H](C)[C@H](O[Si](C)(C)C)[C@@H](C)[C@H]2OC(=O)[C@H]2C)cc1	none (no result: ClpP mod, B2AR arrestin, p53 reactivation, uPA generation, Mito fusion yeast)
O=C(CSc1ccccc1)Nc1nc2ccccc2[nH]1	p53 reactivation inconclusive
Cc1ccccc1N1C(=O)c2cccc3cccc(c23)C1=O	none (no result: p53 reactivation)
COc1cc(/C=C/C(=O)Nc2nnc(CC(C)(C)C)s2)cc(OC)c1OC	none
O=c1[nH]c2ccccc2cc1CN(c1ccccc1)S(=O)(=O)c1ccccc1	ClpP mod 31.6µM

Source: PubChem BioAssay (National Center for Advancing Translational Sciences (NCATS))
